From the supplement of paper PMC3545927
Some of the results follow. How many sequences the whole screen found active is unknown.

Molecular target: furin, P09958
Assay: furin cleavage Z-score vs untreated control; higher = more cleavage, active = 3.5 or more, inactive = 1 or less, 8 variable residues between constant flanks
In short: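 Magnetic beads held 8-mer peptides by the N-terminus, each fused to a cDNA oligonucleotide, and purified furin was added for 7.5, 15 or 30 min. Released DNA was sequenced after PCR adapter tagging. The cleavage Z-score is the log count relative to furin-free reactions, lowess-adjusted and divided by median absolute deviation.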
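Further: purified furin at 1:10 enzyme:substrate in 50 mM HEPES pH 7.5.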

Sequence of furin, P09958 (P09958 whole entry): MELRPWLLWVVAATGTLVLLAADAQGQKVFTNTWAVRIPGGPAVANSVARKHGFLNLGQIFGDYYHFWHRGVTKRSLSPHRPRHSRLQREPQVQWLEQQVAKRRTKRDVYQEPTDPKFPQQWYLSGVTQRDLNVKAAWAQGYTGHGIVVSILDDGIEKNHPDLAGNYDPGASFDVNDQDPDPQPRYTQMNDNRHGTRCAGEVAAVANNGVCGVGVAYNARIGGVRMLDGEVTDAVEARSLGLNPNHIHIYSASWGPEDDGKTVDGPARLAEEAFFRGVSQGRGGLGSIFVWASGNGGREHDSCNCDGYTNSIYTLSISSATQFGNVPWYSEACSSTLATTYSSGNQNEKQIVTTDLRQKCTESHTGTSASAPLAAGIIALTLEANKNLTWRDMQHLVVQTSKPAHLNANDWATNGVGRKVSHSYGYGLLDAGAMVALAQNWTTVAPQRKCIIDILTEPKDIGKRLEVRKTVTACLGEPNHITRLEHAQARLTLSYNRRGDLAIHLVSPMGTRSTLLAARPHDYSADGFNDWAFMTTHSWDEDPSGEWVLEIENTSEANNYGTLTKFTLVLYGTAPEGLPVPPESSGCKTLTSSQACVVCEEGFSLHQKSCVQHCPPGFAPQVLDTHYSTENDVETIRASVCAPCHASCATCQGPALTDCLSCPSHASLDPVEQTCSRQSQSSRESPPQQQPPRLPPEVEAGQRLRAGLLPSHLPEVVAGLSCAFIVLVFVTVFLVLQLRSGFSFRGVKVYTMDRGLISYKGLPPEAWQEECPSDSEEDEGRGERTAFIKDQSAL

Sequence | furin cleavage Z-score (7.5 min) | furin cleavage Z-score (15 min) | furin cleavage Z-score (30 min)
CAADVVDGAGAGNASASA [CS8] | 0.136 (inactive) | 0.768 (inactive) | -0.146 (inactive)
CATVSSEANAAGNASASA [HC1364] | -0.827 (inactive) | -1.5 (inactive) | -0.39 (inactive)
CATVSRFRKAAGNASASA [FS-731] | 4.07 (active) | 6.77 (active) | 7.8 (active)
CAWPHRSRKAAGNASASA [FS-574] | 0.887 (inactive) | 1.32 | -0.0044 (inactive)
CAGPSRFRKAAGNASASA [FS-162] | 5.12 (active) | 5.93 (active) | 5.05 (active)
CAGWIRSRKAAGNASASA [FS-1529] | -0.333 (inactive) | 0.0867 (inactive) | 1.14
CAGPQRQKKAAGNASASA [FS-1201] | -1.12 (inactive) | -0.885 (inactive) | 1.12
CAEVVLSTWVAGNASASA [HC124] | -1.79 (inactive) | 0.00773 (inactive) | -0.313 (inactive)
CATPLPAPNYAGNASASA [HC1196] | -2.54 (inactive) | -0.301 (inactive) | -1.86 (inactive)
CAAPAVQTNWAGNASASA [HC1034] | 0.577 (inactive) | -0.967 (inactive) | -0.703 (inactive)
CASFSIFLLAAGNASASA [HC247] | 0.168 (inactive) | -0.433 (inactive) | -0.472 (inactive)
CARKLRGETVAGNASASA [FS-2969] | -1.81 (inactive) | -0.954 (inactive) | -0.18 (inactive)
CARALRSATQAGNASASA [FS-3182] | -0.644 (inactive) | -0.755 (inactive) | 1.8
CARDRRRLEQAGNASASA [FS-2483] | -1.86 (inactive) | 0.963 (inactive) | -0.511 (inactive)
CARKLRSLEQAGNASASA [FS-3193] | 8.09 (active) | 8.14 (active) | 8.28 (active)
CARKLRDVLQAGNASASA [FS-2215] | 2.04 | 4.73 (active) | 4.95 (active)
CARLSRDSLQAGNASASA [FS-2998] | -0.269 (inactive) | -1.05 (inactive) | 1.09
CASNPCSAHLAGNASASA [HC2501] | 0.199 (inactive) | 0.64 (inactive) | 0.644 (inactive)
CAGDNRHLRSAGNASASA [FS-779] | 0.602 (inactive) | 0.112 (inactive) | -0.651 (inactive)

Sequence | furin cleavage Z-score (7.5 min) | furin cleavage Z-score (15 min) | furin cleavage Z-score (30 min)
CAIRFRHLRSAGNASASA [FS-1536] | 2.94 | 3.49 | 3.84 (active)
CASLERHLRSAGNASASA [FS-1413] | 3.94 (active) | 4.91 (active) | 3.46
CAYRARLSRGAGNASASA [FS-636] | 0.776 (inactive) | 2.55 | 2.96
CAYRARQRRAAGNASASA [FS-1295] | 6.02 (active) | 5.59 (active) | 4.76 (active)
CANTARQRRAAGNASASA [FS-1548] | 10.2 (active) | 11.6 (active) | 8.92 (active)
CATTPCSGYWAGNASASA [HC1909] | 0.299 (inactive) | 1.62 | -0.123 (inactive)
CAAIKWEYVVAGNASASA [HC517] | -0.197 (inactive) | -3.37 (inactive) | -0.457 (inactive)
CAVTGGSAGHAGNASASA [HC354] | 0.0621 (inactive) | -1.5 (inactive) | -0.849 (inactive)
CADVSRNARHAGNASASA [FS-1625] | 3.37 | 3.82 (active) | 3.7 (active)
CAVMHRVARHAGNASASA [FS-1431] | 10.4 (active) | 9.27 (active) | 9.21 (active)
CAVGQLFTFSAGNASASA [HC304] | 0.324 (inactive) | -1.01 (inactive) | -1.31 (inactive)
CAEVVTSTWHAGNASASA [HC2255] | 1.36 | -3.35 (inactive) | 0.0251 (inactive)
CAVVTSTWVLAGNASASA [HC988] | -0.433 (inactive) | -1.05 (inactive) | -0.901 (inactive)
CAVGQRQARHAGNASASA [FS-965] | 4.69 (active) | 5.78 (active) | 5.69 (active)
CAVGGVLAALAGNASASA [HC992] | -0.486 (inactive) | -0.617 (inactive) | -1.61 (inactive)
CAVVHRFARHAGNASASA [FS-107] | 10.1 (active) | 9.64 (active) | 8.96 (active)
CAVSFRVGLHAGNASASA [HC1233] | -0.575 (inactive) | 0.122 (inactive) | 1
CAVVHCSMSYAGNASASA [HC2035] | -0.95 (inactive) | -0.538 (inactive) | -0.331 (inactive)
